According to PubChem BioAssay (NCI):
Compounds without any hit were thinned out: in the full panel of roughly 79,000, 15% have a hit. Activity calls are given as the source filed them. No stated cut-off is given here; in the data, active means growth inhibition above about 70%; inactive means the rest.

Assays:
[1] = NCI Yeast Anticancer Drug Screen. Data for the rad50 strain (AID 155);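 further: 0% = growth of vehicle-only cultures of the same strain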; conditions: S. cerevisiae rad50 strain growth inhibition, active compounds read high
Summary of the method: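 Growth of the mutant yeast was measured after compound exposure and referenced to vehicle-treated cultures.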

[2] = NCI Yeast Anticancer Drug Screen. Data for the mec2-1 strain (AID 157); conditions: S. cerevisiae mec2-1 strain, active compounds read high
Summary of the method: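 Cells of the genetically defined mec2-1 yeast strain are incubated with test compound. Inhibition of growth is calculated against vehicle-treated controls.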

[3] = NCI Yeast Anticancer Drug Screen. Data for the sgs1 mgt1 strain (AID 161);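 further: 0% = growth of cultures given vehicle only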; conditions: S. cerevisiae sgs1 mgt1 strain, active compounds read high
Summary of the method: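 Read-out: growth inhibition vs vehicle controls. Cells: mutant yeast strain deficient in DNA damage repair.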

[4] = NCI Yeast Anticancer Drug Screen. Data for the cln2 rad14 strain (AID 165);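 further: 0% = growth equal to vehicle treated cultures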; conditions: S. cerevisiae cln2 rad14 strain, active compounds read high
Summary of the method: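 The screen exposed genetically defined yeast (cln2 rad14) to test compounds and scored growth inhibition relative to vehicle-treated controls.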

[5] = NCI Yeast Anticancer Drug Screen. Data for the bub3 strain (AID 167); conditions: S. cerevisiae bub3 mutant strain, active compounds read high
Summary of the method: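 Whole-cell yeast assay. The mutant strain was incubated with compounds, and growth inhibition was determined by comparison with vehicle-treated cells.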

[6] = NCI Yeast Anticancer Drug Screen. Data for the mlh1 rad18 strain (AID 175); conditions: S. cerevisiae mlh1 rad18 strain growth inhibition, active compounds read high
Summary of the method: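 Compound-treated yeast growth, normalised to vehicle controls. Strain bears defined DNA repair mutations.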

[7] = at 5.0 µM (retest, dose inferred, filed as 0.5)
[8] = at 50.0 µM (retest, dose inferred, filed as 5.0)

Measured: growth inhibition

COc1ccc(C(=O)CC(=O)c2ccccc2)cc1
inactive: [1]; [7] 1% | [1]; at 50.0 µM -6.2% | [2]; [7] -1% | [2]; at 50.0 µM 17.8% | [3]; [7] 2% | [3]; at 50.0 µM 20.4% | [4]; [7] -15% | [4]; at 50.0 µM -17.3% | [5]; [7] 24% | [6]; [7] 0% | [6]; at 50.0 µM 14.1%
active: [1]; [8] 99% | [2]; [8] 99% | [3]; [8] 99% | [4]; [8] 99% | [5]; [8] 99% | [5]; at 50.0 µM 80% | [6]; [8] 99%

CC(C)NC(=O)OCCN=C1c2ccccc2CCc2ccccc21
inactive: [1]; [7] -17% | [2]; [7] -32% | [3]; [7] -46% | [4]; [7] -26% | [4]; [8] 60% | [4]; at 50.0 µM 61.5% | [5]; [7] -62% | [6]; [7] -11% | [6]; at 50.0 µM 68.8%
active: [1]; [8] 95% | [1]; at 50.0 µM 76.4% | [2]; [8] 96% | [2]; at 50.0 µM 78.8% | [3]; [8] 89% | [3]; at 50.0 µM 77.5% | [5]; [8] 97% | [5]; at 50.0 µM 81.5% | [6]; [8] 95%

CN(NC1OC(=O)c2ccccc21)c1ccc(C(F)(F)F)cc1[N+](=O)[O-] (stereo not given)
active: [4]; at 50.0 µM 71.2%
inactive: [1]; [7] 46% | [1]; [8] 39% | [1]; at 50.0 µM 65.7% | [2]; [7] 33% | [2]; [8] 36% | [2]; at 50.0 µM 54.2% | [3]; [7] 43% | [3]; [8] 49% | [3]; at 50.0 µM 55.1% | [4]; [7] 25% | [4]; [8] 31% | [5]; [7] 43% | [5]; [8] 69% | [5]; at 50.0 µM 36.2% | [6]; [7] 47% | [6]; [8] 48% | [6]; at 50.0 µM 54.5%

CSC(=S)NN=C(c1ccccc1)c1ccccc1
inactive: [1]; [7] 9% | [1]; at 50.0 µM 55.6% | [2]; [7] 13% | [2]; at 50.0 µM 39.4% | [3]; [7] 18% | [3]; at 50.0 µM 69.8% | [4]; [7] 7% | [4]; at 50.0 µM 53.9% | [5]; [7] 0% | [6]; [7] 16%
active: [1]; [8] 97% | [2]; [8] 99% | [3]; [8] 99% | [4]; [8] 91% | [5]; [8] 98% | [5]; at 50.0 µM 86.2% | [6]; [8] 99% | [6]; at 50.0 µM 81.8%

COC(=O)CCCCCOS(=O)(=O)c1ccc(C)cc1
active: [4]; at 50.0 µM 84.2%
inactive: [1]; [7] 1% | [1]; [8] -5% | [1]; at 50.0 µM 26.9% | [2]; [7] -3% | [2]; [8] -5% | [2]; at 50.0 µM 16.2% | [3]; [7] -4% | [3]; [8] -3% | [3]; at 50.0 µM 21.9% | [4]; [7] -3% | [4]; [8] -14% | [5]; [7] -1% | [5]; [8] -5% | [5]; at 50.0 µM 1.05% | [6]; [7] -5% | [6]; [8] -8% | [6]; at 50.0 µM 0.7%

N=c1n(CC(=O)NC23CC4CC(CC(C4)C2)C3)c2ccccc2n1Cc1ccc(Cl)cc1
active: [1]; at 50.0 µM 92.5% | [2]; at 50.0 µM 93.3% | [3]; at 50.0 µM 93.4% | [4]; at 50.0 µM 92.4% | [5]; at 50.0 µM 91.4% | [6]; at 50.0 µM 90.3%
inactive: [1]; [7] 33% | [1]; [8] 33% | [2]; [7] 13% | [2]; [8] 13% | [3]; [7] 14% | [3]; [8] 14% | [4]; [7] -2% | [4]; [8] -2% | [5]; [7] -2% | [5]; [8] -2% | [6]; [7] 13% | [6]; [8] 13%

O=[N+]([O-])c1ccc2nc(Nc3ccccc3)c(Nc3ccccc3)nc2c1
active: [1]; [8] 91% | [1]; at 50.0 µM 74.1% | [2]; [8] 95% | [2]; at 50.0 µM 77.8% | [3]; [8] 93% | [4]; [8] 93% | [4]; at 50.0 µM 70.5% | [5]; [8] 93% | [5]; at 50.0 µM 72.2% | [6]; [8] 93% | [6]; at 50.0 µM 73%
inactive: [1]; [7] -18% | [2]; [7] 1% | [3]; [7] -1% | [3]; at 50.0 µM 63.9% | [4]; [7] 24% | [5]; [7] 15% | [6]; [7] -6%

CO/N=C/c1ccc([N+](=O)[O-])s1
active: [1]; [8] 95% | [2]; [8] 80% | [3]; [8] 71% | [5]; [8] 76% | [6]; [8] 94% | [6]; at 50.0 µM 75.5%
inactive: [1]; [7] -147% | [1]; at 50.0 µM 65.7% | [2]; [7] -44% | [2]; at 50.0 µM 16.6% | [3]; [7] -51% | [3]; at 50.0 µM 33.8% | [4]; [7] -63% | [4]; [8] 48% | [4]; at 50.0 µM 7.5% | [5]; [7] -61% | [5]; at 50.0 µM 29.7% | [6]; [7] -108%

COC(=O)/C=C(\C)Nc1ccc(Cc2ccc(Br)cc2)cc1
active: [1]; [8] 98% | [1]; at 50.0 µM 97.5% | [2]; [8] 99% | [2]; at 50.0 µM 96.8% | [3]; [8] 99% | [3]; at 50.0 µM 97.8% | [4]; [8] 99% | [4]; at 50.0 µM 92.9% | [5]; [8] 98% | [5]; at 50.0 µM 94% | [6]; [8] 99% | [6]; at 50.0 µM 98%
inactive: [1]; [7] -4% | [2]; [7] -13% | [3]; [7] -8% | [4]; [7] 0% | [5]; [7] -5% | [6]; [7] -4%

CCCCCCCCCCCCCCCC[N+](C)(C)CC(=O)O
active: [1]; [8] 92% | [2]; [8] 98% | [3]; [8] 97% | [4]; [8] 94% | [4]; at 50.0 µM 88.4% | [5]; [8] 96% | [5]; at 50.0 µM 99% | [6]; [8] 97%
inactive: [1]; [7] 6% | [1]; at 50.0 µM -12.2% | [2]; [7] 7% | [2]; at 50.0 µM 1.2% | [3]; [7] 19% | [3]; at 50.0 µM -1.4% | [4]; [7] 2% | [5]; [7] 0% | [6]; [7] 5% | [6]; at 50.0 µM 7.85%
